Experimental findings from PubChem BioAssay (NCATS) are described below.

Inconclusive results are not listed. The source made the active and inactive calls. The call rests on the fitted dose curve.

Sequence of Vitamin D3 receptor (Homo sapiens) (P11473 whole entry, looked up): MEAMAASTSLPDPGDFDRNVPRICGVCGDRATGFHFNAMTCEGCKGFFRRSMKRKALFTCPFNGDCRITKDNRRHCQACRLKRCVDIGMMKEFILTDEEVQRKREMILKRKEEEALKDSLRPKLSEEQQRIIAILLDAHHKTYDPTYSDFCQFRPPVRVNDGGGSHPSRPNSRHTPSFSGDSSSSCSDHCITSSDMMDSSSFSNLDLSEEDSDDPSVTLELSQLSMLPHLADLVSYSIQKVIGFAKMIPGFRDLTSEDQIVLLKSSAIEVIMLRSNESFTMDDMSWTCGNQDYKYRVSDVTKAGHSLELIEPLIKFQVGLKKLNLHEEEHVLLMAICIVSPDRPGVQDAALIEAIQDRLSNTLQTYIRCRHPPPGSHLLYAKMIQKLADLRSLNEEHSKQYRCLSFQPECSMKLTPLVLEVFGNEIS

This assay has as its target Vitamin D3 receptor (Homo sapiens) (UniProt P11473). Kind of assay: qHTS assay for small molecule agonists of vitamin D receptor signaling (AID 588543). To be noted: HEK293T VDR-UAS-bla, beta-lactamase ratio, 16 h; series mostly up to 76.8 µM; activation: at the top concentration. An excerpt: NIH Chemical Genomics Center [NCGC]
U.S. Environmental Protection Agency [EPA]
National Institutes of Environmental Health Sciences [NIEHS]
National Toxicology Program [NTP]
The Vitamin D receptor (VDR) is a member of nuclear hormone receptor superfamily and it plays a critical role in calcium homeostasis and bone metabolism. It plays a role in inducing cell differentiation, inhibiting cell growth and in thrombogenicity. So, VDR that mediates these effects represents a pharmacological target in prevention and treatment of hyperproliferative malignancies, such as cancer and psoriasis, cardiovascular, immunological, inflammatory and renal diseases etc.
NCGC Assay Protocol Summary
Using a beta-lactamase reporter-gene under control of Vitamin D receptor (VDR) response element, a cell-based assay [GeneBLAzer (VDR -UAS-bla assay developed by Invitrogen] was used to measure VDR ligands signaling. GeneBLAzer VDR -UAS-bla HEK293T cells were used with assay medium containing 2% charcoal-stripped FBS. The assay was performed in clear bottom black Greiner 1536-well plates. 1-alpha,25-Dihydroxy vitaminD3 was used as a positive control in the screen. Library compounds were measured for their ability to stimulate the reporter gene activity. Compounds were screened in a titration series in 1536-well format. The fluorescence intensity (405 nm excitation, 460/530 nm emission) was measured using an EnVision plate reader. Data was normalized relative to 1-alpha,25-Dihydroxy vitaminD3 control (50 nM, 100%) and DMSO only wells (basal, 0%). Concentration-response titration points for each compound were fitted to the Hill equation yielding concentrations of half-maximal stimulation (EC50) and maximal response (efficacy) values.
qHTS protocol for VDR beta-lactamase assay in agonist mode
[Step] [Parameter] [Value] [Description]
1. Reagent; 6 uL; 2000 cells/well
2. Incubation; 37 C for 5 hrs
4. Controls (1-alpha,25-Dihydroxy vitaminD3); 23 nL,
- Final concentrations of 50 nM and 15 nM in two columns
5. Incubation; 37 C for 16 hrs
6. Detection reagent; 1 uL of CCF4-dye
7. Incubation; RT for 2 hrs
8. Detection; Fluorescence; Envision plate reader
On the technique in general: Quantitative high-throughput screening tests each substance at several concentrations.
With `NNC(N)=O`, the “activation” value is 3.53% (inactive).

For the compound `ClC(Cl)(Cl)Cl`, the outcome was inactive.

For `CC[C@H](C)[C@H]1O[C@]2(C=C[C@@H]1C)C[C@@H]1C[C@@H](C/C=C(\C)[C@@H](O[C@H]3C[C@H](OC)[C@@H](O[C@H]4C[C@H](OC)[C@@H](O)[C@H](C)O4)[C@H](C)O3)[C@@H](C)/C=C/C=C3\CO[C@@H]4[C@H](O)C(C)=C[C@@H](C(=O)O1)[C@]34O)O2`, the “activation” value was 2.04% (inactive).

With `O=C1C2CC=CCC2C(=O)N1SC(Cl)(Cl)Cl` (centres undefined), the “activation” value is 8.23% (inactive).

Take `[O]=[Cd]`: the “activation” value is -1.46% (inactive).

`CCCCCl`: the “activation” value is 0.966% (inactive).

As for `CCCCCCCCOC(=O)c1ccccc1C(=O)OCCCCCCCC`, the “activation” value was 3.49% (inactive).

As to `[O]=[Cr](=[O])([OH])[O][Cr](=[O])(=[O])[OH]`, the outcome was inactive.

`C=CCN=C=S`: the “activation” value is -0.408% (inactive).

As for `CCCSP(=O)(OCC)SCCC`, the “activation” value is -1.32% (inactive).

For the compound `CC(C)Nc1ccc(Nc2ccccc2)cc1`, the “activation” value is 0.76% (inactive).

For `O=[N+]([O-])c1ccc(F)c([N+](=O)[O-])c1`, the “activation” value is 2.14% (inactive).

`CCOP(=O)(OCC)O/C(=C/Cl)c1ccc(Cl)cc1Cl`: the outcome was inactive.

For the compound `O=C(O)c1cc[c]([Hg][Cl])cc1`, the “activation” value was -4.69% (inactive).

Consider `COC1=CC(=O)O[C@@H](/C=C/c2ccccc2)C1`, for which the “activation” value was 1.25% (inactive).

Regarding `N#CN`, the “activation” value is 2.32% (inactive).

Turning to `ClCC1CO1` (centres undefined), the “activation” value was 2.34% (inactive).

Turning to `CCOC(=O)c1ccccc1C(=O)OCC`, the result was inactive.

In the case of `C[C@]12CCC(=O)C[C@@H]1CC[C@@H]1[C@@H]2CC[C@]2(C)[C@@H](O)CC[C@@H]12`, the “activation” value is -3.52% (inactive).

`O=[N+]([O-])C(Br)(CO)CO`: the “activation” value was -0.354% (inactive).

Regarding `O=C(O)C(Cl)(Cl)Cl`, the outcome was inactive.

For `O=Cc1ccco1`, the “activation” value is 1.75% (inactive).

With `COCC(C)N(C(=O)CCl)c1c(C)csc1C` (centres undefined), the “activation” value is -6.76% (inactive).

Regarding `Clc1ccccc1Cl`, the “activation” value was -1.48% (inactive).

`C[C@H]1CC[C@@H]2[C@@H](C)[C@H]3[C@H](C[C@H]4[C@@H]5CC=C6CC(O[C@@H]7O[C@H](CO)[C@H](O)[C@H](O[C@@H]8O[C@H](CO)[C@@H](O)[C@H](O)[C@H]8O)[C@H]7O[C@H]7O[C@@H](C)[C@H](O)[C@@H](O)[C@H]7O)CC[C@]6(C)[C@H]5CC[C@]34C)N2C1` (some centres undefined): the “activation” value is 2.24% (inactive).

Turning to `O=C/C=C/c1ccccc1`, the result was inactive.

For the compound `CC(C)CCON=O`, the “activation” value was -1.97% (inactive).

With `O=C1CCO1`, the “activation” value is 2.35% (inactive).

For `S=C=S`, the “activation” value is 1.42% (inactive).
